# Active and inactive are the calls of the source. The call rests on the fitted dose curve; in most records, active means well fitted curve in the direction sought with a large enough effect; inconclusive means small, poorly fitted or top-dose-only effect, or another doubt; inactive means no such curve, though single readings can be large or run the other way.
# Target: Guanine nucleotide-binding protein G(i) subunit alpha-1 (Homo sapiens) (UniProt P63096)
# Experiment: qHTS Assay for Inhibitors of RGS12 GoLoco Motif Activity (Green Fluorophore) (AID 879);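 further: negative values mean loss of peptide binding seen as reduced polarization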
# Settings: Galphai1/FITC-RGS12 GoLoco peptide, fluorescence polarization; series mostly up to 57.1 µM
# From the text: Assay Overview: NIH Molecular Libraries Screening Centers Network [MLSCN] NIH Chemical Genomics Center [NCGC] MLSCN Grant: NS053754-01 Assay Provider: Siderovski, David P, University of North Carolina at Chapel Hill G-protein-coupled receptors (GPCRs) are major targets for drug discovery. The regulator of G-protein signaling (RGS)-protein family has important roles in GPCR signal transduction. RGS proteins contain a conserved RGS-box, which is often accompanied by other signaling regulatory elements. RGS proteins accelerate the deactivation of G proteins to reduce GPCR signaling; however, some also have an effector function and transmit signals. Combining GPCR agonists with RGS inhibitors should potentiate responses, and could markedly increase the agonist's regional specificity. The diversity of RGS proteins with highly localized and dynamically regulated distributions in brain makes them attractive targets for pharmacotherapy of central nervous system disorders. […] A complex of Gai1 and fluorescently labeled G-alpha-binding peptide (the "GoLoco motif") derived from RGS12 is incubated with library members. Inhibitors of the binding are detected by a decrease in the fluorescence polarization (FP) of the fluorophore. Protein was supplied by Prof. David Siderovski, University of North Carolina at Chapel Hill.
# Assay Protocol: Reagents/Controls: Assay Buffer: 10 mM Tris-HCl, 150 mM NaCl, 0.1 mM GDP (prepared fresh), and 0.05% NP40 at pH 7.5. […] 10 nM FITC labeled peptide/50 nM protein in columns 1, 2, 5 - 48. Titration of unlabeled peptide control ([H][…][NH2], custom synthesized and HPLC-purified by Tufts University Core Facility) from 10 mM, then 1:2 dilution, 16-point in duplicate, pin-transferred to column 2, rows 1 to 32. Column 1 is neutral. FITC-labeled RGS12-GoLoco peptide was custom-synthesized and HPLC-purified by Michael Berne of Tufts University Assay Steps. Four uL of reagents were dispensed to 1536-well Greiner black solid-bottom plates. Compounds and controls (23 nL) were transferred via Kalypsys PinTool. The plates were incubated for 10 min at room temperature, and then read on ViewLux (Perkin-Elmer) High-throughput CCD imager using FITC polarization filter sets for the fluorescein-labeled decapeptide probe.During dispense, reagent bottles were kept submerged into 4 deg C water bath and all liquid lines were covered with aluminum foil to minimize probe and protein degradation. All screening operations were performed on a Kalypsys robotic system (Kalypsys, Inc., San Diego, CA) containing one RX-130 and two RX-90 anthropomorphic robotic arms.
# Sequence of Guanine nucleotide-binding protein G(i) subunit alpha-1 (Homo sapiens) (P63096 whole entry, looked up): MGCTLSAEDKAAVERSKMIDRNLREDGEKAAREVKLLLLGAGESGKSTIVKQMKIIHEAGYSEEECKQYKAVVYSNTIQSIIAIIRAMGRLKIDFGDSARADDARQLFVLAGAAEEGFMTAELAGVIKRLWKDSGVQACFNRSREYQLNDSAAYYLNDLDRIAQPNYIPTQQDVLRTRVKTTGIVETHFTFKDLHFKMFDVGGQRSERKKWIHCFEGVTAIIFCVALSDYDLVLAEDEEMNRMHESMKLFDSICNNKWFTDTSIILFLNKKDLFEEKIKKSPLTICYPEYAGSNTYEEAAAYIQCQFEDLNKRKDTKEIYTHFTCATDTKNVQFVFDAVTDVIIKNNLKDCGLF
row,SMILES,outcome
1,Cn1cnc(CCN)c1,inactive
2,c1ccc(CCCN2CCN(CCOC(c3ccccc3)c3ccccc3)CC2)cc1,inactive
3,CC(=O)NCCc1c[nH]c2ccccc12,inactive
4,S=C(NC1CCCCC1)N1CCC(c2cnc[nH]2)CC1,inactive
5,Clc1cnc(Oc2ccc(Oc3ncc(Cl)cc3Cl)cc2)c(Cl)c1,inactive
6,O=C(O)CC[N+](=O)[O-],inactive
7,Cc1c(C(=O)c2cccc3ccccc23)c2cccc3c2n1[C@H](CN1CCOCC1)CO3,inactive
8,CNCCc1ccc(O)c(O)c1,inactive
9,CC1=NN=C(c2ccc(N)cc2)c2cc3c(cc2C1)OCO3,inactive
10,CC(C)Oc1cccnc1N(C)C1CCN(Cc2ccccc2)CC1,inactive
11,NC(N)=NOCCC(N)C(=O)O (stereo unspecified),inactive
12,CCCN(CCC)[C@@H]1CCc2ccc(O)cc2C1,inactive
13,CCCN1CCC[C@H](c2cccc(O)c2)C1,inactive
14,C[C@]12N[C@H](Cc3ccccc31)c1ccccc12,inactive
15,Cc1nc(-c2ccc(-c3ccc(C(=O)N4CCc5cc6c(cc54)C4(CCN(C)CC4)CO6)cc3)c(C)c2)no1,inactive
16,Cc1nccc2c1[nH]c1ccccc12,inactive

row,SMILES,outcome
1,C[C@@H]1O[C@H](C[N+](C)(C)C)C[C@H]1O,inactive
2,CNCCc1c[nH]c2ccc(O)cc12,inactive
3,O=C(O)Cc1cnc[nH]1,inactive
4,CC[C@@]1(O)C(=O)OCc2c1cc1n(c2=O)Cc2cc3ccccc3nc2-1,inactive
5,C#CCOC(=O)C1=CCCN(C)C1,inactive
6,NC(=NCCC[C@H](N)C(=O)O)N[N+](=O)[O-],inactive
7,COc1ccc2c(c[n+](C)c3c4cc5c(cc4ccc23)OCO5)c1OC,inactive
8,NCc1cc(=O)[nH]o1,inactive
9,CCCN1CCO[C@@H]2c3cc(O)ccc3OC[C@H]21,inactive
10,c1ccc2sc(C3(N4CCCCC4)CCCCC3)cc2c1,inactive
11,O=C1CCCN1CC#CCN1CCCC1,inactive
12,CN[C@@H]1C[C@@H](c2ccc(Cl)c(Cl)c2)c2ccccc21,inactive
13,NCCc1c[nH]c2ccc(O)cc12,inactive
14,CCCCc1ccc(C(=O)O)nc1,inactive
15,NCCc1c[nH]c2ccccc12,inactive

# Reference: PubChem BioAssay (NCATS)
